From PubChem
Compounds with a hit are over-represented: about 5.8% of the library has one in this group of screens.
SW480 rereplic: A quantitative high throughput screen for small molecules that induce DNA re-replication in SW480 colon adenocarcinoma cells; SW480 DNA re-replication, Hoechst DNA content imaging, 48 h; 1.8% of 340,000 active; Potency, µM (highest dose often 46.1 µM), actives largely listed as activators; note: nearly all actives have a fitted effect of over 55% in size
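Readout is total intensity of Hoechst-stained nuclei, excited at 405 nm and collected at 500-530 nm. Compound treatment lasted 48 hr at 37 C in 5% CO2 before staining.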
KB-V1 MDR tox: qHTS assay for MDR1-selective chemotherapeutics: Primary screen using the drug-selected MDR subline cells KB-V1. KB-V1 MDR cells viability, CellTiter-Glo, 72 h. 3.4% of 400,000 active. Potency, µM (titrated, usually from 46.1 µM), usual class: cytotoxic; note: nearly all actives have a fitted effect of over 60% in size
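Compound-treated KB-V1 multidrug-resistant cells, 72 h, 37 degrees C; viability by CellTiter-Glo. Fitted qHTS curves give the values.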
KB-3-1 tox: qHTS assay for MDR1-selective chemotherapeutics: Primary screen using the parental adenocarcinoma cell KB-3-1. KB-3-1 viability, CellTiter-Glo ATP luminescence, 72 h. Potency, µM (series often up to 46.1 µM), most hits filed as cytotoxic. 1.4% of 400,000 active; note: nearly all actives have a fitted effect of over 60% in size
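Screening of KB-3-1 cells (DMEM, 10% FBS, phenol-red free) ran from lowest to highest compound concentration; after 72 h at 37 °C viability was read luminescently and curves fitted.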
PINK1 expr mod: A Quantitative High throughput Screen to Identify Chemical Modulators of PINK1 Expression; PINK1 immunofluorescence, high-content cytometry, 24 h; Potency, µM (titrated, usually from 76.6 µM), usual class: activators; 0.2% of 410,000 active; AID 624263, 2012; active = well fitted activation curve with a large enough effect; inconclusive = small, poorly fitted or top-dose-only effect; cell line not stated here; note: nearly all actives have a fitted effect of over 65% in size
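Stable cell line treated 24 h with compounds at 5 concentrations (CCCP controls), then fixed and immunostained for PINK1 plus nuclear and cell stains; PINK1 immunofluorescence quantified by laser-scanning microplate cytometry.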
MCF10A rereplic: A quantitative high throughput screen for small molecules that induce DNA re-replication in MCF 10a normal breast cells. Potency, µM (top dose mostly 46.1 µM), hits mostly activators. 2.9% of 350,000 active. AID 624296, 2012. MCF 10A DNA re-replication, Hoechst nuclear intensity, 48 h; note: nearly all actives have a fitted effect of over 50% in size
ALOX12 inh: Primary qHTS assay for inhibitors of human arachidonate 12S-lipoxygenase (ALOX12): Round 2; Polyunsaturated fatty acid lipoxygenase ALOX12 (Homo sapiens), P18054; purified 12hLO, xylenol orange hydroperoxide absorbance; Potency, µM (doses to about 108 µM), usual class: inhibitors; 1.1% of 580,000 active
Target sequence (P18054 whole entry, looked up): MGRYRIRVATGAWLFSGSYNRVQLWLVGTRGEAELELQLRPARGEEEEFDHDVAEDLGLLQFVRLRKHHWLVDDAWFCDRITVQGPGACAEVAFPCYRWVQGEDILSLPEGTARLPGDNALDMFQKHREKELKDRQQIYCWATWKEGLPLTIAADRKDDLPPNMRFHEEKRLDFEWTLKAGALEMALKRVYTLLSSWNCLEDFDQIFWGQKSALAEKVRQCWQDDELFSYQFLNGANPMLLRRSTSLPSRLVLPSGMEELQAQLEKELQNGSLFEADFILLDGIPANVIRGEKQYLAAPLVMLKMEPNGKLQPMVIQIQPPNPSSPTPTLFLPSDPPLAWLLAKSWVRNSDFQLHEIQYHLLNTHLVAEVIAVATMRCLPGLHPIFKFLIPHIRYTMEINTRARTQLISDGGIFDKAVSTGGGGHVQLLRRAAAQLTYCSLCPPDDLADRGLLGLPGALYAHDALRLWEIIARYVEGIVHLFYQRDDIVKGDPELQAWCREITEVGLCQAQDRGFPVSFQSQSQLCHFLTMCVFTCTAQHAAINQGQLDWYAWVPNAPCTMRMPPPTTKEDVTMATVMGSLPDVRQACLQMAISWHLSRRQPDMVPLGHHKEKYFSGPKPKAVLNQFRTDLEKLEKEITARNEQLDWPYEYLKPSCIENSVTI
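Purified human 12hLO (150 nM final) in 25 mM Hepes, 0.01% Triton X-100, pH 7.0 was preincubated 15 min at room temperature with compound. Then 40 uM arachidonic acid was added, 30 min. Hydroperoxide was read by Fe-XO absorbance ratio 573/405 nm.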
Hits are given with their value; - = inactive; ? = inconclusive; . = not tested or not shown; [ ] = another dose, or the depositor's remark. Unless noted, calls come from the whole dose curve; as a rule, active = well fitted curve in the direction sought with a large enough effect; inconclusive = small, poorly fitted or top-dose-only effect, or another doubt; inactive = no such curve, though single readings can be large; an effect the other way counts as inactive or inconclusive.

SMILES | SW480 rereplic | KB-V1 MDR tox | KB-3-1 tox | PINK1 expr mod | MCF10A rereplic | ALOX12 inh
Cc1cc(=O)c2c([nH]1)c(C)cc1[nH]c(C)c(C)c12 | 9.2µM | - | ? | - | - | -
Cn1c(=O)[nH]c(=O)c2c1nc(Br)n2C/C=N/NC(=O)c1ccccc1 | ? | - | - | - | - | -
COc1ccc(CSc2nnnn2-c2ccccc2)cc1 | - | - | - | - | - | ?
NCCC(=O)N1CCCC1 | . | . | . | . | . | -
CCCCn1c(N)c(-c2nc3ccccc3s2)c2c([N+](=O)[O-])nn(CC)c(=O)c21 | - | ? | - | - | ? | -
COc1ccc(NC(=O)c2cccc(Oc3ccccc3)c2)cn1 | ? | ? | 8.2µM | - | ? | -
O=c1c2cc(C(F)(F)F)ccc2sn1-c1ccccc1 | . | 21µM | ? | ? | . | -
NC(=O)COc1ccc(C(=O)/C=C2/C(=O)Nc3ccccc32)cc1 | 23.1µM | - | - | - | ? | -
CCOc1ccc(OCCNC2CCCC2)cc1 | - | ? | - | - | - | -
O=C(C=Cc1ccco1)c1ccc2ccccc2c1 | - | - | - | - | ? | 17.8µM
COc1cccc(-c2cc(C(=O)NCCC(C)n3ccnc3)[nH]n2)c1 (stereo unspecified) | . | . | . | . | . | -
O=C(COc1ccc(F)cc1)Nc1cc(S(=O)(=O)N2CCCCC2)ccc1N1CCCCC1 | ? | - | - | - | - | 6.3µM
O=C(O)C1CCC(=O)N1Cc1ccc(F)cc1 (stereo unspecified) | - | - | - | - | 16µM | -
CC(=O)c1cccc(NC(=O)COC(=O)c2ccc(S(C)(=O)=O)c([N+](=O)[O-])c2)c1 | ? | - | - | - | 2.6µM | -
Fc1ccc2c(c1)nc1n2[C@@H](CNC2CCCCC2)COC1 | . | . | . | . | . | -
COc1cc(OC)c(C2=NOC(C(=O)Nc3cc(C)nn3-c3ccccc3)C2)cc1Cl (stereo unspecified) | - | 18.4µM | - | - | - | -
CC(Nc1nc(-c2ccc3c(c2)NC(=O)CO3)cs1)c1ccccc1 (stereo unspecified) | - | - | - | - | - | ?
Cc1ccc(Cn2c(=O)n(CCCC(=O)NCc3ccc4c(c3)OCO4)c(=O)c3ccccc32)cc1 | . | . | . | . | . | -
CC(=O)Nc1cccc(-c2ccnc3c2CC(C)(C(=O)NCCN(C)C)O3)c1 (stereo unspecified) | . | - | - | - | . | -
Cc1cccc(-n2nc(C)c3c2NC2=C(C(=O)CCC2)C3c2ccccn2)c1 (stereo unspecified) | - | - | - | - | - | -
CN(C)S(=O)(=O)c1cccc(C(=O)NCCNC(=O)c2cccc(S(=O)(=O)N(C)C)c2)c1 | - | - | - | - | - | -
Cc1ccc(C)c(NC(=O)CSc2ncnc3ccccc23)c1 | . | . | . | . | . | -
COc1cc(NC(=O)c2ccccc2)c(OC)cc1Cl | - | - | - | - | - | -
Cc1nc2cc(NC(=O)COc3ccc(C#N)cc3)ccc2o1 | . | . | . | . | . | -
C=CCSc1nccc(-c2nn(-c3ccc(C)cc3)ccc2=O)n1 | ? | 3.7µM | 6.5µM | - | 8.2µM | ?
SMILES | SW480 rereplic | KB-V1 MDR tox | KB-3-1 tox | PINK1 expr mod | MCF10A rereplic | ALOX12 inh
COc1ccc2nc(COC(=O)c3cccs3)c(C(C)=O)[n+]([O-])c2c1 | - | - | - | - | - | 32µM
CNC(=O)[C@@H](c1ccc(Cl)cc1)N1CCC[C@H]1C(=O)NCCN1CCCC1 | . | . | . | . | . | -
O=C(NC1CCCC1)C(c1ccc(F)cc1)N(Cc1ccc(Cl)cc1)C(=O)CCl (stereo unspecified) | - | 16µM | ? | - | - | ?
CC(=O)Nc1ccc(OCC(O)CN2CCN(c3cc(Cl)ccc3C)CC2)cc1 (stereo unspecified) | - | 4.11µM | ? | - | ? | -
COC(=O)c1cc(OC)c(OC)cc1NC(=O)c1c(-c2ccccc2Cl)noc1C | ? | 3.3µM | ? | ? | - | -
CCOc1cc(NC(=O)c2ccco2)c(OCC)cc1NC(=O)COc1ccccc1C | - | ? | 14.6µM | - | 2.06µM | -
CC(C)c1ccc(S(=O)(=O)/N=C2/C=C(Sc3ncn[nH]3)C(=O)c3ccccc32)cc1 | 10µM | ? | - | - | 3.3µM | .
COc1ccccc1NC(=O)Nc1ccc2c(c1)CCC2 | - | - | - | - | - | -
COCCSc1ccccc1C(=O)Nc1ccc(Br)cc1 | - | - | - | - | ? | 35.5µM
CC(NC(=O)CSc1nnc(COc2ccccc2)o1)c1ccccc1 (stereo unspecified) | - | - | - | - | - | -
CCCCC1=NN(C(=O)c2cocc2C)C(O)(C(F)(F)F)C1 (stereo unspecified) | 7.3µM | - | - | - | ? | -
Cc1ccc(S(=O)(=O)NC(=O)c2ccc(-c3ccc(C)c4ccccc34)o2)cc1 | - | - | - | - | ? | 35µM
CCOc1cc(N2CCOCC2)c(OCC)cc1NC(=O)c1cccc(S(=O)(=O)N2CC(C)OC(C)C2)c1 (stereo unspecified) | . | - | - | - | . | -
Cc1ccc(-c2csc3ncnc(N4CCN(C(=O)c5ccco5)CC4)c23)cc1 | - | 21µM | - | - | - | ?
c1ccc(N2CC3CCc4ccccc4C3=N2)cc1 (stereo unspecified) | 7.31µM | - | - | - | 20.6µM | -
COc1ccc(-c2cc(N3CCC(NC(=O)Cc4ccsc4)CC3)n[nH]2)cc1 | . | . | . | . | . | -
CCOc1ccc(S(=O)(=O)Nc2cc(OC)ccc2OC)cc1 | 0.411µM | 0.411µM | 0.103µM | - | ? | -
NC(=S)N/N=C/c1ccccc1 | - | - | - | - | - | ?
CCC1CCCCN1C(=O)c1cc(COc2ccc3ncccc3c2)on1 (stereo unspecified) | - | 1.6µM | 4.1µM | - | - | -
O=C(Cn1nnc(-c2cc(C(F)(F)F)cc(C(F)(F)F)c2)n1)NNC(=S)Nc1ccc(Cl)cc1 | - | - | - | - | - | 18µM
O=C(NC1CCCN(c2cc(-c3ccc(F)cc3)[nH]n2)C1)c1ccc2ncccc2c1 (stereo unspecified) | . | . | . | . | . | -
O=c1oc2ccccc2c(Nc2cccc(O)c2)c1[N+](=O)[O-] | - | - | - | - | 18.4µM | -
Cc1ccc(N2CC(c3noc(C4CCN(C(=O)c5ccccc5)CC4)n3)CC2=O)cc1 (stereo unspecified) | . | . | . | . | . | -
CCC(C)[C@H](NC(=O)[C@@H]1Cc2ccccc2CN1)C(=O)NC1CCCC1 (stereo partly specified) | . | . | . | . | . | -
